Source: PubChem (National Center for Advancing Translational Sciences (NCATS))
Compounds with a hit are over-represented: about 17% of the library has one in this group of screens.
HT1080 IDH1KD tx – HT-1080 IDH1 knockdown cell toxicity (counter line). 360,000 tested, 2% active. Potency, µM (doses to about 46.1 µM), inactives show at the highest dose activity, negative = toxicity, actives largely listed as cytotoxic. HT-1080 IDH1 knockdown viability, ATP luminescence, 48 h;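 also: 0% = DMSO wells and -100% = cell-free medium wells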
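Assay cells: HT-1080 with IDH1 knockdown, 750 per well, RPMI/5% FBS. Exposure: 48 h at 37 °C following 2 h pre-incubation. Read: CellTiter-Glo luminescence; fitted concentration-response, curve class assigned.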
DT40 TDP1 CPT – DT40-hTDP1 cell growth loss with CPT | chicken DT40 Tdp1-/-;hTDP1 cells + 20 nM CPT, ATP luminescence, 48 h | Potency, µM (doses to about 46.2 µM), inactives show at the highest dose activity change, negative = growth inhibition, most hits filed as inhibitors | 420,000 tested, 12% active; also: % is scaled to controls: 0 for no effect and ±100 for the full control effect; nearly all actives have a fitted effect of over 55% in size
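Chicken DT40 Tdp1-/- cells complemented with human TDP1, 400 cells/well, exposed to compounds plus 20 nM camptothecin for at least 48 h at 37 C; viability read as ATP content by CellTiter-Glo luminescence.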
TGFb SMAD3 inh – inhibitors of TGF-b signaling; AID 588855; HepG2 CAGA-GFP TGF-b/SMAD3 reporter, GFP fluorescence, 18 h; TGF-beta stimulated, 500 pg/mL final; Potency, µM (titrated, usually from 46.1 µM), for inactives: at the highest dose activity, negative = inhibition, most hits filed as inhibitors; 410,000 tested, 1.2% active; also: % is scaled to controls: 0 for no effect and ±100 for the full control effect; nearly all actives have a fitted effect of over 65% in size
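HEPG2 CAGA-GFP, 1000 cells/well; 2 h settle, 37 C; cpd via pin tool; TGF-b 500 pg/mL final; 18 h, 37 C; GFP imaging ex488/em500-530; %Activity normalised to -TGF-b and +DMSO controls; CRC fit, curve class.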
HepG2 tox – HepG2 cytotoxicity, counter-screen for TGF-b inhibitors | AID 588856 | Potency, µM (series often up to 46.1 µM), for inactives: top-dose activity change, negative = cytotoxicity, hits mostly cytotoxic | 410,000 tested, 0.76% active | HepG2 CAGA-GFP viability, ATP luminescence, 18 h
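CellTiter-Glo luminescence gave cytotoxicity after 18 hours at 37 degrees C. The cells were HepG2 CAGA-GFP in 1% FBS DMEM, stimulated with 500 pg/mL TGF-beta after compound addition. %Activity was normalised to no-cell wells (complete cell-killing) and DMSO (no toxicity), and curves were fitted and classified.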
TDP1 cell noCPT – qHTS for Inhibitors of human tyrosyl-DNA phosphodiesterase 1 (TDP1): qHTS in cells in absence of CPT; 420,000 tested, 15% active; DT40 Tdp1-/- hTDP1 cells, no CPT, ATP luminescence, 48 h; Potency, µM (top dose mostly 46.2 µM), for the others: top-dose activity change, negative = growth inhibition, usual class: inhibitors; also: % is scaled to controls: 0 for no effect and ±100 for the full control effect; nearly all actives have a fitted effect of over 55% in size
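No-CPT arm: Tdp1-/-;hTDP1 DT40 cells (400/well) plus compounds, incubated ≥48 hr at 37 °C. Readout CellTiter-Glo luminescence.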
HT1080-NT tox – kills 2HG-producing HT-1080-NT fibrosarcoma cells. Potency, µM (top dose mostly 46.1 µM), inactives show top-dose activity, negative = less viability, usual class: cytotoxic. HT-1080-NT fibrosarcoma viability, CellTiter-Glo ATP luminescence, 48 h. 360,000 tested, 1.6% active;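 also: NT is the 2HG producing partner of a matched IDH1 knockdown line; 0% = DMSO-treated cells and -100% = media-only wells without cells; nearly all actives have a fitted effect of over 55% in size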
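Toxicity toward the 2HG-producing NT line was scored as %Activity, normalised to DMSO and no-cell wells, from CellTiter-Glo luminescence after 48 hours' treatment.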
Numbers without * were called inactive; ? = inconclusive; . = not tested or not shown; [ ] = another dose, or the depositor's remark. Calls follow the shape of the dose curve; as a rule, active = well fitted curve in the direction sought with a large enough effect; inconclusive = small, poorly fitted or top-dose-only effect, or another doubt; inactive = no such curve, though single readings can be large; an effect the other way counts as inactive or inconclusive. Potency is read from the fitted curve at half-maximal effect.

SMILES	HT1080 IDH1KD tx	DT40 TDP1 CPT	TGFb SMAD3 inh	HepG2 tox	TDP1 cell noCPT	HT1080-NT tox
COc1ccc(S(=O)(=O)N2CCCCCC2)cc1C(=O)N(C)CCOc1ccc(Cl)cc1	-30%	21µM*	-23%	-8%	21µM*	?
CCN(c1cc(C)cc(C)c1)S(=O)(=O)c1nnc(NC(=O)c2ccccc2C)s1	.	?	?	-26%	?	.
CCc1nnc(N2CCN(c3ncnc4c3oc3ccccc34)CC2)s1	?	18µM*	-1%	-4%	18µM*	-24%
O=C(Nc1nnc(-c2ccccc2Cl)o1)c1ccco1	?	?	17%	-6%	?	8.9µM*
CC(C)Nc1nc(NCCOc2ccccc2)c2sccc2n1	23µM*	21µM*	?	-26%	9.2µM*	26µM*
Cc1cc(C)c(NC(=O)CSc2nc3nc(C)cc(C)n3n2)c(C)c1	.	.	6%	-2%	.	.
O=C(O)CC(NC(=O)C(c1ccccc1)c1ccccc1)c1ccc(F)cc1 (stereo not drawn)	-3%	-1%	1%	0%	14%	1%
Cc1ccccc1-c1nc(SCC(=O)NCC2CCCO2)c2c(=O)n(C)c(=O)n(C)c2n1 (stereo not drawn)	.	-9%	-1%	-1%	-5%	.
Cc1ccc(OCC(=O)Nc2ccncc2)c(C)c1	-1%	21µM*	?	-53%	8.2µM*	-1%
CCC(C)Cn1cnc2c(SCc3ccccc3F)nc(N)nc21 (stereo not drawn)	-22%	?	-2%	-2%	21µM*	-22%
O=C1CC(=O)OC(c2ccc([N+](=O)[O-])cc2)O1	4.6µM*	3.3µM*	?	-57%	2.3µM*	16µM*
c1ccc(CN2CCC3CC2c2c3cccc2N2CCOCC2)cc1 (stereo not drawn)	10%	?	-3%	-3%	15µM*	0%
OC[C@@H]1CN(Cc2ccccc2)C[C@H](n2cnc3c(NCc4ccco4)ncnc32)O1	10%	-18%	-2%	-19%	-6%	-1%
Cc1ccc2oc(-c3ccc(Cl)c(NC(=O)c4ccc(OC(C)C)cc4)c3)nc2c1	.	-1%	-3%	-11%	6%	.
CN(C)c1ccc(N=Nc2ccc(S(N)(=O)=O)cc2)cc1	-2%	8%	4%	-2%	-15%	-6%
CSc1ccc(Cl)c(C(=O)Nc2nccs2)c1	9%	-9%	9%	5%	-3%	27%
CCCCCC(=O)N1CCN(c2ccc(C(C)=O)cc2F)CC1	8%	15µM*	-5%	-14%	21µM*	0%
Cc1ccc(Nc2c(-c3ccco3)nc3ccccn23)cc1	2%	-14%	0%	-36%	?	-1%
CC(C)(C)S(=O)(=O)/C(C#N)=C/c1cccn1S(=O)(=O)c1ccccc1	15%	-9%	-27%	-21%	23µM*	9%
Cc1cccc(NC(=O)COC(=O)c2cccs2)c1C	9%	1%	-6%	1%	-1%	6%
Cc1ccc(N=C2NC(=O)/C(=C/c3cccnc3)S2)c(C)c1	-24%	-15%	-9%	-17%	-21%	?
Cc1cc(NC(=O)c2cccn2-c2nnc(N3CCCCC3)s2)ccc1Br	.	?	8.9µM*	-52%	?	.
CC1Sc2ccc(S(=O)(=O)N3CCC(C(=O)NCCc4ccccc4)CC3)cc2NC1=O (stereo not drawn)	-20%	?	-27%	-15%	?	-23%
O=C(NCC[C@H]1CC[C@H](NS(=O)(=O)c2ccccc2F)[C@@H](CO)O1)c1ccc(F)cc1	12%	1%	.	.	-12%	12%
Cc1ccc2oc(=O)c(/C=C(\O)C(C)(C)C)nc2c1	-25%	-13%	-4%	-30%	-6%	-23%
SMILES	HT1080 IDH1KD tx	DT40 TDP1 CPT	TGFb SMAD3 inh	HepG2 tox	TDP1 cell noCPT	HT1080-NT tox
COc1ccc(OC)c(NC(=O)c2ccc(CN3CCc4ccccc4C3)cc2)c1	13%	?	0%	-24%	?	3%
CC(C)(C)[C@H]1COC(=O)[C@@H](Cc2ccc(F)cc2)CC/C=C/C[C@@H](CC(=O)N[C@@H](CO)Cc2ccccc2)C(=O)N1	1%	-109%	-26%	-3%	16µM*	0%
Cc1ccc(-c2cc(C(=O)N3CCN(S(=O)(=O)c4ccc(Br)s4)CC3)[nH]n2)c(C)c1	.	12µM*	-48%	-32%	18µM*	.
CCOC(=O)C1(C)CCCN1C(=O)c1ccc2ccccc2c1 (stereo not drawn)	8%	?	-9%	-2%	18µM*	8%
CCOc1ccc(-n2nc(CO)c(C(=O)NCc3cccnc3)n2)cc1	.	?	?	-17%	?	.
COc1ccc(CCC(=O)N2CCN(C(=O)c3ccccc3)CC2)cc1	11%	-2%	5%	3%	10%	11%
COc1ccc(CNCc2ccc3ccccc3c2)c(OC)c1	-10%	16µM*	?	-36%	16µM*	-18%
CCc1ccc2c(c1)c(N=NC1=NC(=O)CS1)c(O)n2C	6%	-28%	-3%	0%	16µM*	2%
Cc1sc(-n2c(C)cc(/C=C3\SC(=S)NC3=O)c2C)c(C#N)c1C	11µM*	?	?	-72%	-28%	13µM*
COc1ccccc1N1CCN(C(=S)Nc2cccc(C)c2)CC1	?	23µM*	?	-5%	23µM*	-26%
COc1ccccc1CNc1nc(-c2ccco2)nn1C(=O)c1ccccc1[N+](=O)[O-]	.	?	-14%	-38%	?	.
Cc1c(C(=O)NCCN(C)C)oc2c1-c1nn(Cc3cccc(Cl)c3)cc1CC2	.	?	-41%	-57%	?	.
